# Several values for one entry are separate records, joined by “and”; a condition that tells them apart may be missing. Equal values may be shown once. Results filed as inconclusive are left out. A call without a number means that no potency is given here. Activity calls are given as the source filed them. Unless noted, calls come from the whole dose curve; as a rule, active = well fitted curve in the direction sought with a large enough effect; inconclusive = small, poorly fitted or top-dose-only effect, or another doubt; inactive = no such curve, though single readings can be large; an effect the other way counts as inactive or inconclusive.
# Key:
# [1] = Cell Viability - Hek293 (AID 427;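 active = compounds whose dose-response curve shows a full or clear partial loss of cell viability, called from curve shape rather than a numeric limit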;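 note: potency is the fitted concentration of half-maximal effect; cells exposed to compound for 40 hours at 37 °C before reading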); conditions: qHTS
# Procedure, shortened: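 qHTS, human embryonic kidney (adenovirus-transformed) cells; 40 hr cpd, 37 °C; CellTiter-Glo ATP luminescence. Norm: DMSO = 0, 100 uM tamoxifen = 100% inhibition. Hill-fit AC50.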
# [2] = Cell Viability - SK-N-SH (AID 435; calls by dose curve;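 note: potency is the fitted concentration of half-maximal effect; compound exposure lasted 40 h at 37 °C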); conditions: SK-N-SH neuroblastoma cell viability qHTS
# Procedure, shortened: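 Human neuroblastoma line, 40 h exposure at 37 °C, ATP quantified via luciferase luminescence; DMSO and 100 uM tamoxifen define 0 and 100% inhibition for AC50 fitting.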
# [3] = Cell Viability - Renal Proximal Tubule (AID 545); conditions: renal proximal tubule cells viability, primary cells of rat origin; activity change, negative = cytotoxicity: at 91.7 µM (top of the series); note: nearly all actives have a fitted effect of over 40% in size; note: potency is the fitted concentration of half-maximal effect
# Procedure, shortened: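 In this qHTS format, normal rat kidney-derived proximal tubule cells in complete culture medium receive compound titrations, then sit 40 hours at 37 °C before luciferase-based ATP quantitation; potency is reported as AC50 from concentration-response curves.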
# [4] = MultiTox-Fluor Cytotoxicity Assay - LYMP1-001 - Live Cells (AID 947); conditions: LYMP1-001 lymphoblastoid cells, live-cell protease fluorescence viability; series mostly up to 92.2 µM
# [5] = Cell Viability - LYMP2-005 (AID 967); conditions: LYMP2-005 lymphoblastoid cell viability; series mostly up to 92.2 µM; note: potency is the fitted concentration of half-maximal effect
# Procedure, shortened: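 Luciferase-based ATP quantitation served as the viability measure in human lymphoblastoid LYMP2-005 cells exposed to test compounds for 24 h at 37 C in complete culture medium. Potency (AC50) was obtained by fitting concentration-response curves with the Hill equation.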
# [6] = Cell Viability - LYMP2-009 (AID 968); conditions: LYMP2-009 lymphoblastoid cell viability; series mostly up to 92.2 µM; note: nearly all actives have a fitted effect of over 55% in size; note: potency is the fitted concentration of half-maximal effect
# [7] = Cell Viability - LYMP2-015 (AID 971); conditions: LYMP2-015 lymphoblastoid cell viability; series mostly up to 92.2 µM; note: nearly all actives have a fitted effect of over 55% in size; note: potency is the fitted concentration of half-maximal effect
# Procedure, shortened: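 qHTS cytotoxicity: 2500 cells/well, 5 hr 37 C, compound 24 hr 37 C, CellTiter-Glo 30 min RT, luminescence. Loss of ATP = toxicity; AC50 via standard Hill fit.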
# [8] = Cell Viability - LYMP2-019 (AID 973); conditions: LYMP2-019 lymphoblastoid cell line viability; series mostly up to 92.2 µM; note: nearly all actives have a fitted effect of over 55% in size; note: potency is the fitted concentration of half-maximal effect
# Procedure, shortened: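 qHTS, 1536-well; 2500 cells/well; 5 hr pre-incubation, 24 hr compound exposure, 37 C; CellTiter-Glo added, 30 min RT; luminescence read; AC50 via standard Hill equation.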
# [9] = Cell Viability - LYMP2-006 (AID 978); conditions: LYMP2-006 lymphoblastoid cell viability, qHTS; series mostly up to 92.2 µM; note: nearly all actives have a fitted effect of over 60% in size; note: potency is the fitted concentration of half-maximal effect
# Procedure, shortened: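 In this cytotoxicity screen, the human lymphoblastoid line grew in complete medium with test compounds for 24 hr at 37 C. Cellular ATP served as the viability signal.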
# [10] = Cell Viability - LYMP2-010 (AID 981); conditions: LYMP2-010 lymphoblastoid cell viability, qHTS; series mostly up to 92.2 µM; note: nearly all actives have a fitted effect of over 55% in size; note: potency is the fitted concentration of half-maximal effect
# Procedure, shortened: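 qHTS cytotoxicity, 1536-well: 2500 cells/well, 5 hr settle, 24 hr compound at 37 C, CellTiter-Glo 30 min RT, luminescence read. Decrease in ATP = toxicity; AC50 via standard Hill equation. Positive control tetraoctylammonium bromide.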
# [11] = target: Glucocorticoid receptor (Homo sapiens) (UniProt P04150); test: qHTS assay for small molecule agonists of glucocorticoid receptor signaling (AID 588532; active = well fitted curve in the direction sought with a large enough effect in the signal ratio, with a control signal flat; the % refers to the signal ratio); conditions: HeLa MMTV-bla, beta-lactamase ratio, agonist, 18 h; stronger effect = higher value; percent of dexamethasone control, DMSO zero
# Sequence of Glucocorticoid receptor (Homo sapiens) (P04150 whole entry, looked up): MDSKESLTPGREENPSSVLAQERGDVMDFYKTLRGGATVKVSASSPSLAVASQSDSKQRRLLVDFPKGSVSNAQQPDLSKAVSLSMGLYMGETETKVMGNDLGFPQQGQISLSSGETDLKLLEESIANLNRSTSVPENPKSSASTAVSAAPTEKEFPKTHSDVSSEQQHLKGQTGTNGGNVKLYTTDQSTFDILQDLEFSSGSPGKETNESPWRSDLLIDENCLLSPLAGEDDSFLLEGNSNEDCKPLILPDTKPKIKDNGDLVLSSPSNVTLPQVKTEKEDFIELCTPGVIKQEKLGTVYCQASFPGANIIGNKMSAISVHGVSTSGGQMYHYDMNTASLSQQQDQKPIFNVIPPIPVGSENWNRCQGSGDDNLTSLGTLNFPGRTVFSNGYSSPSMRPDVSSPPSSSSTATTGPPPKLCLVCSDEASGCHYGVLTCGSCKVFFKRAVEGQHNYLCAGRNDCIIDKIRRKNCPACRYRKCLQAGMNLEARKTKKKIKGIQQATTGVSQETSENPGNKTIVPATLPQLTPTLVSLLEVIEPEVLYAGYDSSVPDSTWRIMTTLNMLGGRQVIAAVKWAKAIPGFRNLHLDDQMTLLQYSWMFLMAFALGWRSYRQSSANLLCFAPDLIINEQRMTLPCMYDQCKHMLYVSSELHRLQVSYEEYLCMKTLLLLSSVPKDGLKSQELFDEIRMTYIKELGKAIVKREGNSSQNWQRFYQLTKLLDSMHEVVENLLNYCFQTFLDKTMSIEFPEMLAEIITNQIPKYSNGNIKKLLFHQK
# Procedure, shortened: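 Quantitative HTS using CellSensor MMTV-bla HeLa cells in charcoal/dextran-treated serum; compounds tested up to 92 uM. After 18 h at 37 C, CCF4 dye reported reporter induction.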
# [12] = qHTS assay for small molecule agonists of retinoid X receptor alpha signaling (AID 588544); conditions: HEK293T RXRa-UAS-bla, beta-lactamase reporter, 18 h; 530 nm emission
# [13] = target: Thyroid hormone receptor beta (Homo sapiens) (UniProt P10828); test: qHTS assay for small molecule agonists of thyroid hormone receptor beta signaling (AID 588545; calls by dose curve; note: potency is the fitted concentration of half-maximal effect); conditions: TR-UAS-bla GripTite HEK 293, beta-lactamase ratio, agonist mode, 18 h; series mostly up to 76.7 µM
# Sequence of Thyroid hormone receptor beta (Homo sapiens) (P10828 whole entry, looked up): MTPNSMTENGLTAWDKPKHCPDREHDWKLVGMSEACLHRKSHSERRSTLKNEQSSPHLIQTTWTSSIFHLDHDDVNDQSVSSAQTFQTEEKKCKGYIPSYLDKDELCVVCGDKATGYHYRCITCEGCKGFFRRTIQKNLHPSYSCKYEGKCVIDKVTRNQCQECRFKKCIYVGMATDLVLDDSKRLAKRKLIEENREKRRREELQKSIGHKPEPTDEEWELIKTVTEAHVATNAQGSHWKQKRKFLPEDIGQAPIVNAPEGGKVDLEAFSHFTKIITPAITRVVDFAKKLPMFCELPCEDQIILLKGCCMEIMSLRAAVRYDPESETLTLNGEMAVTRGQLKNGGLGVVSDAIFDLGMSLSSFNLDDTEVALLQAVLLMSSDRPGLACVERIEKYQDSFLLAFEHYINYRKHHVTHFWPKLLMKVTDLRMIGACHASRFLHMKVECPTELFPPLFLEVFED
# Procedure, shortened: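 Compounds were tested as agonists in TR-UAS-bla-GripTite HEK 293 cells. After 18 hrs at 37 C, CCF4 substrate was added and fluorescence read after 2 hrs at room temperature.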
# [14] = target: Thyroid hormone receptor beta (Homo sapiens) (UniProt P10828); test: qHTS assay for small molecule antagonists of thyroid hormone receptor beta signaling (AID 588547; active = well fitted inhibition curve with a large enough effect in the signal ratio, with a control signal flat, not every such curve was filed as active; the % refers to the signal ratio;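 note: cells stimulated with 0.4 nM T3 agonist during compound exposure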); conditions: TR-UAS-bla HEK293, beta-lactamase ratio, antagonist mode, 18 h
# Procedure, shortened: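 Inhibition of T3-driven (0.4nM final) beta-lactamase reporter activity was measured over 0.59 nM to 92 uM compound after 18 h at 37 C. The cells were GripTite HEK293 TR-UAS-bla in charcoal/dextran-stripped serum, with CCF4 ratio read-out and IC50 from Hill fits.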
# [15] = target: Voltage-gated inwardly rectifying potassium channel KCNH2 (Homo sapiens) (UniProt Q12809); test: qHTS Assay for Small Molecule Inhibitors of the Human hERG Channel Activity (AID 588834); conditions: U2OS BacMam hERG, FluxOR thallium flux fluorescence; series mostly up to 92.2 µM;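 note: lower thallium flux fluorescence means stronger hERG block; nearly all actives have a fitted effect of over 50% in size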; note: potency is the fitted concentration of half-maximal effect
# Sequence of Voltage-gated inwardly rectifying potassium channel KCNH2 (Homo sapiens) (Q12809 whole entry, looked up): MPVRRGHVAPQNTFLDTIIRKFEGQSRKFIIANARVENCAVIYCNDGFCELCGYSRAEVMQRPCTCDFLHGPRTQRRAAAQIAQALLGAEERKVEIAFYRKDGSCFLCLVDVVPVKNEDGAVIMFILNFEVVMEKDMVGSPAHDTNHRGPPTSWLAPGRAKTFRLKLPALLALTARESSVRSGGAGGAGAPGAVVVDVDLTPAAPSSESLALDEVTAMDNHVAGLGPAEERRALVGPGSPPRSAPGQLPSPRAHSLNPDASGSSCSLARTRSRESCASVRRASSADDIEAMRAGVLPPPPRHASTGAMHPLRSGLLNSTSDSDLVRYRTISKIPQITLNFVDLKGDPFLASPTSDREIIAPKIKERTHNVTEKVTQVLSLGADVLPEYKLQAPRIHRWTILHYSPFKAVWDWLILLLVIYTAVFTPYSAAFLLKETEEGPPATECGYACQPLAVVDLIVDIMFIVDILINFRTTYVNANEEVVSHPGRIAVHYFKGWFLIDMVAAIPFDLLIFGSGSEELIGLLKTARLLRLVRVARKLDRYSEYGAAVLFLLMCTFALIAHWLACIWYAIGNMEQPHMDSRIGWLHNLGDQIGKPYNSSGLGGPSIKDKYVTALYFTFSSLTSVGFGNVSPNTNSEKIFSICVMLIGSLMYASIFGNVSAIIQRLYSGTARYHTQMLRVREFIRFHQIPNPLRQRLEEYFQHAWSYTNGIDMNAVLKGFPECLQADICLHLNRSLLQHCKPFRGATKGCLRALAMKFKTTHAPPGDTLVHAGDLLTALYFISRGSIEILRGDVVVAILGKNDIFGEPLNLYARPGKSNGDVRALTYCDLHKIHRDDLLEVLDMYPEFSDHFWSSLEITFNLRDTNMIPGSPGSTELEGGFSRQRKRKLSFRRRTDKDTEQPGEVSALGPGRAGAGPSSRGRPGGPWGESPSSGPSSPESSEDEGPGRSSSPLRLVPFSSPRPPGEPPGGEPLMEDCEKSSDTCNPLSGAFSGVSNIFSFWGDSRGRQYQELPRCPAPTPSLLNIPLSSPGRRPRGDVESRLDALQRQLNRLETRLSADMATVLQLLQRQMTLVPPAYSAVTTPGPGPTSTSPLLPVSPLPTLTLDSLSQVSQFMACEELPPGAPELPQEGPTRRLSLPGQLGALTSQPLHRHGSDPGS
# Procedure, shortened: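 Homogeneous FluxOR thallium flux assay using hERG-expressing U2OS cells (BacMam). Compound treatment about 10 minutes preceded stimulation; reduced fluorescence taken as channel block.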
# [16] = qHTS assay for small molecule disruptors of the mitochondrial membrane potential - 1 hr assay (AID 651754; calls by dose curve; note: nearly all actives have a fitted effect of over 35% in size; note: potency is the fitted concentration of half-maximal effect); conditions: series mostly up to 92.2 µM
# Procedure, shortened: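 Read-out: dye fluorescence at 490 nm ex/535 nm em (monomers) and 540 nm ex/590 nm em (aggregates) in HepG2 cells. Compound exposure 1 hr at 37C, followed by 30 min dye loading.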
# [17] = qHTS assay for small molecule disruptors of the mitochondrial membrane potential - 5 hr assay (AID 651755; calls by dose curve; note: nearly all actives have a fitted effect of over 40% in size; note: potency is the fitted concentration of half-maximal effect); conditions: JC-1-type ratio dye; series mostly up to 92.2 µM
# Procedure, shortened: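 Membrane-potential dye readout: red aggregate (540 ex/590 em) versus green monomer (490 ex/535 em) fluorescence after 30 min dye loading, following 5 hr compound exposure at 37C of overnight-plated HepG2 cells.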
# [18] = qHTS assay for small molecule antagonists of the retinoid-related orphan receptor gamma (ROR-gamma) signaling pathway - cell viability counter screen (AID 720652; active = well fitted curve in the direction sought with a large enough effect in the repeat runs; an effect the other way counts as inactive or inconclusive;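 note: CHO reporter cells with doxycycline-induced ROR-gamma expression; compound exposure lasted 16 hr before ATP read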); conditions: RORgamma reporter cell line viability counter screen; series mostly up to 92.2 µM
# Procedure, shortened: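 CHO RORE-LUC/TET-ROR line, 1,000 cells/well, 37 C 5% CO2 5 hr; cpd or DMSO + doxycycline induction, 16 hr. CellTiter-Glo, 30 min RT, luminescence = ATP content.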
# [19] = target: Nuclear receptor subfamily 1 group I member 2 (Rattus norvegicus) (UniProt Q9R1A7); test: qHTS assay for small molecule activators of the rat pregnane X receptor (rPXR) signaling pathway (AID 651751; call rule not given here); conditions: rPXR reporter cells, luciferase (One-Glo), 24 h
# Sequence of Nuclear receptor subfamily 1 group I member 2 (Rattus norvegicus) (Q9R1A7 whole entry, looked up): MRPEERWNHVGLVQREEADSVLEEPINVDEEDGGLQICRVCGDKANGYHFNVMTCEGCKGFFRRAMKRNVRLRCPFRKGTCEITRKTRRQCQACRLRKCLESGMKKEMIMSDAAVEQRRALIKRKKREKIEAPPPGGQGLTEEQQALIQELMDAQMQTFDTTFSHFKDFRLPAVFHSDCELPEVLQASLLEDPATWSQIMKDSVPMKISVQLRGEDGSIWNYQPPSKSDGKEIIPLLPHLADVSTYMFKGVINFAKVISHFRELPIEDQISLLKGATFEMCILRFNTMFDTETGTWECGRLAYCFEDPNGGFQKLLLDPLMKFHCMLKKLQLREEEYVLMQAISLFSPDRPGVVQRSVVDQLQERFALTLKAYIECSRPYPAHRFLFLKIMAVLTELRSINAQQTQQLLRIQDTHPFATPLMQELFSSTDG
# [20] = MultiTox-Fluor Cytotoxicity Assay - LYMP1-002 - Dead Cells (AID 960); conditions: LYMP1-002 lymphoblastoid cells, dead-cell protease fluorescence; series mostly up to 46.1 µM; note: nearly all actives have a fitted effect of over 60% in size; note: potency is the fitted concentration of half-maximal effect
# Procedure, shortened: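 Readout: fluorescence at 485/520 from cell-impermeant bis-AAF-R110 cleaved by proteases leaking from damaged cells. LYMP1-002 lymphoblastoid line, 16 hr compound treatment at 37 C, concentration-response in qHTS format; Hill-equation AC50 values.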
SMILES,Potency [1],Potency [2],Potency [3],Potency [4],Potency [5],Potency [6],Potency [7],Potency [8],Potency [9],Potency [10],activation [11],max response [12],Potency [13],activity change % (negative = inhibition) [14],Potency [15],Potency [16],Potency [17],Potency [18],max response [19],Potency [20]
O=C(OCc1ccccc1)c1ccccc1O,> 92 µM (inactive),> 92 µM (inactive),inactive,inactive,inactive,inactive,inactive,inactive,inactive,inactive,-2.46% (inactive) and -9.77% (inactive),-8.01% and -0.712%,inactive,-8.64% (inactive),39.8 µM (active),inactive,inactive,inactive,-3.94% (inactive) and -2.55% (inactive),–
CC(C)(C)C(=O)C1C(=O)c2ccccc2C1=O,–,20.1 µM (active),inactive,inactive,inactive,inactive,–,inactive,–,–,-3.45% (inactive),–,–,12.3% (inactive),inactive,inactive,inactive,–,-2.46% (inactive),inactive
O=C1c2ccccc2C(=O)C1(O)O,–,–,1.58 µM (active),–,–,inactive,–,–,inactive,–,–,5.07%,inactive,-4.45% (inactive),inactive,–,inactive,–,1% (inactive),inactive
O=C(Cl)c1ccc([N+](=O)[O-])cc1,> 92 µM (inactive),–,inactive,inactive,–,inactive,inactive,inactive,inactive,inactive,-2.19% (inactive),-12.7%,inactive,12% (inactive),inactive,inactive,inactive,inactive,-6.29% (inactive),inactive
CC1=C(/C=C/C(C)=C/C=C/C(C)=C/C=O)C(C)(C)CCC1,53.9 µM (active),42.3 µM (active),15.8 µM (active),–,39.8 µM (active),39.8 µM (active),39.8 µM (active),50.1 µM (active),63.1 µM (active),31.6 µM (active),–,–,inactive,–,–,inactive,inactive,–,–,31.6 µM (active)
CC/C=C/C/C=C/C/C=C/CCCCCCCC(=O)OCC,> 92 µM (inactive),> 92 µM (inactive),inactive,inactive,31.6 µM (active),39.8 µM (active),39.8 µM (active),39.8 µM (active),50.1 µM (active),25.1 µM (active),-2.85% (inactive),–,inactive,–,–,inactive,inactive,–,2.44% (inactive),–
Cc1cc2nc(N)sc2cc1C,> 92 µM (inactive),> 92 µM (inactive),–,inactive,inactive,inactive,inactive,inactive,inactive,inactive,-1.47% (inactive),-11.8%,inactive,-0.19% (inactive),inactive,inactive,inactive,inactive,–,inactive
CCN(CC)c1ccc(N)cc1,–,–,–,–,–,–,–,–,–,–,8.72% (inactive),–,–,–,–,29.8 µM (active),29.8 µM (active),inactive,3.24% (inactive),inactive
Cc1c2ccccc2c(C)c2c1ccc1ccccc12,–,–,–,inactive,inactive,inactive,–,inactive,inactive,–,–,–,–,–,inactive,37.6 µM (active),33.5 µM (active),–,–,25.1 µM (active)
CN(C)c1ccc(C(=N)c2ccc(N(C)C)cc2)cc1,–,–,–,–,inactive,–,–,–,–,–,2.53% (inactive),–,inactive,-25.2% (inactive),15.8 µM (active),–,–,–,–,15.8 µM (active)
Cc1cc(-c2ccc(N=Nc3cc(S(=O)(=O)O)c4ccccc4c3N)c(C)c2)ccc1N=Nc1cc(S(=O)(=O)O)c2ccccc2c1N,–,–,–,inactive,–,–,–,inactive,–,–,–,-22%,inactive,-25.1% (inactive),inactive,–,–,inactive,-3.26% (inactive),–
Oc1ccc(O)c2c(O)cccc12,–,–,inactive,inactive,–,–,–,–,–,–,-3.75% (inactive),-16.7%,inactive,-24.9% (inactive),inactive,23.7 µM (active),–,–,1.1% (inactive),inactive
CCN(CC)c1ccc2c(C)cc(=O)oc2c1,> 92 µM (inactive),> 92 µM (inactive),–,inactive,inactive,inactive,inactive,inactive,inactive,inactive,–,–,22.4 µM (active),–,inactive,–,–,inactive,–,–
S=C(NC1CCCCC1)NC1CCCCC1,–,–,inactive,inactive,inactive,inactive,inactive,inactive,inactive,inactive,9% (inactive),7.4%,inactive,30% (inactive),inactive,–,inactive,inactive,8.83% (inactive),inactive
O=C=Nc1ccc(Cl)c(Cl)c1,38.9 µM (active),–,–,–,inactive,–,–,–,–,–,5.86% (inactive),–,–,–,inactive,4.22 µM (active),5.96 µM (active),–,–,inactive
c1ccc(Nc2cccc3ccccc23)cc1,> 92 µM (inactive),> 92 µM (inactive),inactive,inactive,inactive,inactive,inactive,inactive,inactive,inactive,–,-7.08% and 4.25%,inactive,-18.5% (inactive) and -42% (inactive),–,–,–,–,–,–
Nc1ccc(N)c(Cl)c1,–,–,–,–,inactive,–,–,inactive,inactive,–,–,15.5%,inactive,-7.72% (inactive),inactive,7.5 µM (active),10.6 µM (active),inactive,-1.32% (inactive),inactive

# Source: PubChem BioAssay (NCATS)
